Assay results published in PubChem BioAssay (EPA / NIEHS).
Where “and” joins values, the source holds several entries; their conditions need not be identical. Equal entries are not always repeated. Records with an inconclusive call do not appear. A structure can be active in one record and inactive in another. Calls of active or inactive are those of the source. Rule for the calls: active = hit-call score of the fitted dose curve at least 0.9, where 1 is the maximum; inconclusive = response in the unintended direction; inactive = score below 0.9.

Assays:
[1] = molecular target: Androgen Receptor/SRC-1 Co-activator, AR (gene 367) (UniProt P10275); experiment: OT_AR_ARSRC1_0480: Odyssey Thera (OT) 8-hour HEK293T Protein-Complementation Assay for Androgen Receptor/SRC-1 Co-activator (AID 2283354);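 note: hits raise the complementation signal above DMSO so AC50 marks enhancers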
Androgen Receptor/SRC-1 Co-activator, AR (gene 367), sequence (P10275 whole entry, looked up, the tested form may be a part): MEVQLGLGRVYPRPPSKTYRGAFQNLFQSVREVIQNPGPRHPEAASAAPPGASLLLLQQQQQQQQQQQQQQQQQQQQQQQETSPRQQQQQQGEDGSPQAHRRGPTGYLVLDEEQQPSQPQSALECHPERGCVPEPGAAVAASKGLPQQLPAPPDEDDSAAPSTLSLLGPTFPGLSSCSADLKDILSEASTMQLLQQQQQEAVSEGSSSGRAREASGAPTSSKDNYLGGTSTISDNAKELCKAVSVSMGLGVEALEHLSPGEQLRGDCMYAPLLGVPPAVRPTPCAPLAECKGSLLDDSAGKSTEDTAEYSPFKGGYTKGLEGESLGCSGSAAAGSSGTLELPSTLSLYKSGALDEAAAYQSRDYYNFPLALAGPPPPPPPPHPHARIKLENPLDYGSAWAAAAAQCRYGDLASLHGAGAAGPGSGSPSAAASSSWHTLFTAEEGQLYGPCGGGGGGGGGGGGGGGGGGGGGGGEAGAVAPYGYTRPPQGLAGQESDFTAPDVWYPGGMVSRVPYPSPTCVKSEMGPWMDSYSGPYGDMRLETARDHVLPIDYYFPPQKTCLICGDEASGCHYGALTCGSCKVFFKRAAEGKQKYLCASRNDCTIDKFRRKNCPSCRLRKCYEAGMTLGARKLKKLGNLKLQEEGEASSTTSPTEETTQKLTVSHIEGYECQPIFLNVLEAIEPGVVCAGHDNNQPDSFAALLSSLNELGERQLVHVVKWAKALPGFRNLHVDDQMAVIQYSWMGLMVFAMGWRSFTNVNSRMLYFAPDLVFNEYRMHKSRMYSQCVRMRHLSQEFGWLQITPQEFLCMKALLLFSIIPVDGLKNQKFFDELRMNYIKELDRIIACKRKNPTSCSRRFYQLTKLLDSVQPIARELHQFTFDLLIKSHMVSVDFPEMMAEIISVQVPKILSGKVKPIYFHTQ
Outline: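 Split-Venus PCA, stable HEK293T, AR/SRC-1 fusions; 8 h exposure. Readout: 488nm N/C fluorescence ratio, ≥400 cells/image; fitted upward vs DMSO baseline.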

[2] = molecular target: human Serotonin Transporter (SERT), SLC6A4 (gene 6532) (UniProt P31645); experiment: NVS_TR_hSERT: NovaScreen (NVS) Transporter Assay for human Serotonin Transporter (SERT) (AID 2283372)
Outline: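 Human platelet membrane preparation; displacement of radioligand from serotonin transporter measured after 1 h by filtration and scintillation counting. Single 25 uM duplicate screen, then concentration series for actives, with DMSO as negative baseline.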

[3] = molecular target: rat Serotonin Transporter (SERT), Slc6a4 (gene 25553) (UniProt P31652); experiment: NVS_TR_rSERT: NovaScreen (NVS) Transporter Assay for rat Serotonin Transporter (SERT) (AID 2283375)
Outline: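 Steps: rat forebrain membranes dosed with chemical (25 uM duplicate primary; concentration series for actives); 1 h incubation; labelled ligand bound, filtered, counted by scintillation. Activity scored as signal loss vs DMSO.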

[4] = molecular target: Norway rat Vesicular Monoamine Transporter (VMAT2), neurotransmitter transporter, Slc18a2 (gene 25549) (UniProt Q01827); experiment: NVS_TR_rVMAT2: NovaScreen (NVS) Transporter Assay for Norway rat Vesicular Monoamine Transporter (VMAT2), neurotransmitter transporter (AID 2283376);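 note: actives lower the bound radioligand signal below the DMSO level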
Outline: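 Filter-based scintillation counting of radioligand bound to rat forebrain-derived VMAT2 protein, cell-free, 1 h post-dose. Signal loss relative to DMSO control scored; single-concentration duplicate screen (25 uM) followed by concentration-response testing of actives.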

[5] = molecular target: Estrogen receptor (Homo sapiens) + Estrogen receptor beta (Homo sapiens) (UniProt P03372+Q92731); experiment: OT_ER_ERaERb_1440: Odyssey Thera (OT) 24-hour HEK293T Protein-Complementation Assay for Estrogen Receptor-alpha/-beta Homodimer (AID 2283356);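 note: heteromer of ER alpha and ER beta binding domains; hits raise reporter fluorescence and both agonists and antagonists give an increase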
Outline: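 Heterodimerisation of ERα (aa 310-547) and ERβ (aa 263-489) ligand binding domains was tracked as fluorescence gain in stably transfected HEK293T cells following 24 h dosing, normalised to DMSO controls.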

[6] = molecular target: Retinoic acid receptor alpha (Homo sapiens) (UniProt P10276); experiment: NVS_NR_hRAR_Antagonist: NovaScreen (NVS) Nuclear Receptor Binding Assay for human Retinoic Acid Alpha Receptor Antagonism (RAR) (AID 2283358)
Retinoic acid receptor alpha (Homo sapiens), sequence (P10276 whole entry, looked up): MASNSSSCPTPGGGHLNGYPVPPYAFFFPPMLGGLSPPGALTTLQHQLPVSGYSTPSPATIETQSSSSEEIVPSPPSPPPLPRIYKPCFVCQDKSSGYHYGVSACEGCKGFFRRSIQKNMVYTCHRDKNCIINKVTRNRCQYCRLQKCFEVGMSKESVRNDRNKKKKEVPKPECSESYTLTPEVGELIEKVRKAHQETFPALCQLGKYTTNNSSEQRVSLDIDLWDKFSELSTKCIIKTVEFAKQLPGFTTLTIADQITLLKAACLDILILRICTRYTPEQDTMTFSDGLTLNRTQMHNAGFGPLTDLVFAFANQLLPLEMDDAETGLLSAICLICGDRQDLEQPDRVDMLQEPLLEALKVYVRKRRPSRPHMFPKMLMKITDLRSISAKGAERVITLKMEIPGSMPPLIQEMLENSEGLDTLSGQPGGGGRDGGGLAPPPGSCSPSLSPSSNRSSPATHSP
Outline: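 Read-out: time-resolved FRET binding signal, 2 h post-dose, cell-free extracted protein. Antagonism scored as signal loss versus DMSO negative control. Primary single-concentration screen at 25 uM in duplicate; concentration series for actives.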

[7] = molecular target: human Peroxisome Proliferator-activated Receptor alpha (PPARa), PPARA (gene 5465) (UniProt Q07869); experiment: NVS_NR_hPPARa: NovaScreen (NVS) Nuclear Receptor Binding Assay for human Peroxisome Proliferator-activated Receptor alpha (PPARa) (AID 2283359);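 note: activity means loss of TR-FRET signal versus DMSO baseline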
Outline: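 TR-FRET signal measured at 1 h post-dosing; loss-of-signal versus DMSO negative control taken as activity. Extracted gene-protein, cell-free format. Initial single-point duplicates at 25 uM, then concentration-response retests.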

[8] = molecular target: human Thyroid Receptor Alpha (TRa), THRA (gene 7067) (UniProt P10827); experiment: NVS_NR_hTRa_Antagonist: NovaScreen (NVS) Nuclear Receptor Binding Assay for human Thyroid Receptor Alpha Antagonism (TRa) (AID 2283362)
human Thyroid Receptor Alpha (TRa), THRA (gene 7067), sequence (P10827 whole entry, looked up): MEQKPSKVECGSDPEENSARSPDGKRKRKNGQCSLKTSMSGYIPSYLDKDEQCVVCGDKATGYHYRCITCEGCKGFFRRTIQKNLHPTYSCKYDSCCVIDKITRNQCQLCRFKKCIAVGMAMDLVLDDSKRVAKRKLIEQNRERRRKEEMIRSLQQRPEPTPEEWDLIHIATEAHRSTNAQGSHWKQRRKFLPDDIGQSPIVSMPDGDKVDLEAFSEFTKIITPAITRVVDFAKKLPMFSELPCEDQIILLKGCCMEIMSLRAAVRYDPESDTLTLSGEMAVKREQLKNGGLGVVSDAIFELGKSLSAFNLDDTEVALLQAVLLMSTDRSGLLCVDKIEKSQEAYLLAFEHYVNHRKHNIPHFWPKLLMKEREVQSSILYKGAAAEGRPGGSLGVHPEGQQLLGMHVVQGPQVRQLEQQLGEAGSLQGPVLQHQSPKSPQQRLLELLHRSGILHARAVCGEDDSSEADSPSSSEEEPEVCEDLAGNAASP
Outline: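 Chemicals were first screened in duplicate at 25 uM, then actives were retested in concentration series. Binding to the extracted receptor was measured 1 h after dosing by AlphaLISA chemiluminescence, with decreased signal versus DMSO scored as activity.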

[9] = molecular target: Glucocorticoid receptor (Homo sapiens) (UniProt P04150); experiment: NVS_NR_hGR: NovaScreen (NVS) Nuclear Receptor Binding Assay for human Glucocorticoid Receptor (GR) (AID 2283363);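 for AC50: activity is loss of specific radioligand binding signal relative to DMSO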
Outline: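 Filter scintillation readout of tritiated/iodinated radioligand displaced by test chemical; cell-free extracted protein; 16 h. DMSO = negative control/baseline. Duplicate single-point 25 uM screen, then concentration-response on actives.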

[10] = molecular target: Nuclear receptor subfamily 1 group I member 2 (Homo sapiens) (UniProt O75469); experiment: NVS_NR_hPXR: NovaScreen (NVS) Nuclear Receptor Binding Assay for human Pregnane X Receptor (PXR) (AID 2283365);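 note: a drop in FRET signal versus DMSO baseline means the compound binds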
Nuclear receptor subfamily 1 group I member 2 (Homo sapiens), sequence (O75469 whole entry, looked up): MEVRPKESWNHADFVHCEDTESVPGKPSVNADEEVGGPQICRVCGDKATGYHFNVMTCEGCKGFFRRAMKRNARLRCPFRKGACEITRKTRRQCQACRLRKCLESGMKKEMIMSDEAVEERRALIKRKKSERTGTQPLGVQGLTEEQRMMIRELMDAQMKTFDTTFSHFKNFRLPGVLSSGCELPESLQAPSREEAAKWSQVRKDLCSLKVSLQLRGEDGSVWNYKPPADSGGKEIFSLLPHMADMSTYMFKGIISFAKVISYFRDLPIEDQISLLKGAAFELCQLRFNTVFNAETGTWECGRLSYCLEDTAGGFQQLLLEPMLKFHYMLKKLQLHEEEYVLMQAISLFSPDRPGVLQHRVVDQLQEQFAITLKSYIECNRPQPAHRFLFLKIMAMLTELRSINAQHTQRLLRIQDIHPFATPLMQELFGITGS
Outline: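 Binding was measured by time-resolved fluorescence resonance energy transfer after a 2 h exposure of extracted human PXR protein without cells. Compounds were first tested at 25 uM in duplicate, with concentration series for actives; DMSO defined baseline.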

[11] = test system: guinea pig Dopamine Transporter (DAT), gene 100714898; experiment: NVS_TR_gDAT: NovaScreen (NVS) Transporter Assay for guinea pig Dopamine Transporter (DAT) (AID 2283369);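 note: active compounds lower bound radioligand signal relative to DMSO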
Outline: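 Test chemicals were incubated 2 h with guinea pig striatal membranes and a radioligand; bound label was separated by filtration and counted. Screening ran at 25 uM, followed by concentration-response testing to a 50 uM maximum.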

[12] = molecular target: Peroxisome proliferator-activated receptor gamma (Homo sapiens) (UniProt P37231); experiment: NVS_NR_hPPARg: NovaScreen (NVS) Nuclear Receptor Binding Assay for human Peroxisome Proliferator-activated Receptor gamma (PPARg) (AID 2283370)
Peroxisome proliferator-activated receptor gamma (Homo sapiens), sequence (P37231 whole entry, looked up): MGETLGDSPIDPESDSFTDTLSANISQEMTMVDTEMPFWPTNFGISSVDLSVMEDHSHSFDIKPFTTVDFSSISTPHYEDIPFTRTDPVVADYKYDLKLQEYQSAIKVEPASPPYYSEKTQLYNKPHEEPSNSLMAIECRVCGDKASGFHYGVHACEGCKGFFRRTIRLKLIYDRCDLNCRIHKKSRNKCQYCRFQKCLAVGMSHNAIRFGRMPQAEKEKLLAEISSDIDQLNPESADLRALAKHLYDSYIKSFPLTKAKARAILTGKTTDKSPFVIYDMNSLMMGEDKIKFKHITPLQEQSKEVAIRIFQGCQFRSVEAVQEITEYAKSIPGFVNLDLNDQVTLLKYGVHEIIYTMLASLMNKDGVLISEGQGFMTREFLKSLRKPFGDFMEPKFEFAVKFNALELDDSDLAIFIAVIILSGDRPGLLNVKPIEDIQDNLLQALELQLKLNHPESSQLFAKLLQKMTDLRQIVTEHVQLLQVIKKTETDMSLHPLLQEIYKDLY
Outline: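 Fluorescence polarization measures competitive binding to extracted PPARg in a cell-free format. Reading is taken at 2 h; activity is signal loss relative to DMSO. Screening at 25 uM in duplicate preceded confirmatory dose series.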

[13] = molecular target: human Dopamine Transporter (DAT), SLC6A3 (gene 6531) (UniProt Q01959); experiment: NVS_TR_hDAT: NovaScreen (NVS) Transporter Assay for human Dopamine Transporter (DAT) (AID 2283374);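 note: activity means loss of bound radioligand signal relative to DMSO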
human Dopamine Transporter (DAT), SLC6A3 (gene 6531), sequence (Q01959 whole entry, looked up): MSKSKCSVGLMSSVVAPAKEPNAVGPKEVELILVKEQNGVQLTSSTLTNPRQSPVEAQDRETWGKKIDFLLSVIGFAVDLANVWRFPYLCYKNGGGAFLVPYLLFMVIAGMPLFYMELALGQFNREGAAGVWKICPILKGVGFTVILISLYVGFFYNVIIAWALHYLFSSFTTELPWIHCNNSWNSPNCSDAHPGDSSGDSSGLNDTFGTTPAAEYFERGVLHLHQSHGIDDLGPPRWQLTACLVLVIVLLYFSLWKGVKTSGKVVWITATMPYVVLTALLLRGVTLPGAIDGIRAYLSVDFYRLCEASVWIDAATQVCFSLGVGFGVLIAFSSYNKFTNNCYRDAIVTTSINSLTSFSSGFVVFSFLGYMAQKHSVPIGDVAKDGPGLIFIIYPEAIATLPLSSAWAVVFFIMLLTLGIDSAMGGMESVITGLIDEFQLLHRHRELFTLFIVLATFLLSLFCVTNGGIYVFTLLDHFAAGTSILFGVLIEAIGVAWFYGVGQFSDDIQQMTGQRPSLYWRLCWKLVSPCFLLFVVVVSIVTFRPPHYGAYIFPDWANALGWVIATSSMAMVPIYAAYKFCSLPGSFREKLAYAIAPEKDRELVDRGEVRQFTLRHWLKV
Outline: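 hDAT membranes + tritiated/iodinated radioligand, competitive displacement; 1 h; filter scintillation readout. Single conc 25 uM (duplicate), then conc-response for actives. DMSO = negative control.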

[14] = molecular target: rat Mineralocorticoid Receptor (MR), Nr3c2 (gene 25672) (UniProt P22199); experiment: NVS_NR_rMR: NovaScreen (NVS) Nuclear Receptor Binding Assay for rat Mineralocorticoid Receptor (MR) (AID 2283355)
Outline: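 Radioligand displacement, scintillation readout; tissue source adrenalectomized rat brain supernatant. Read 24 h post-dose. Screened in duplicate at 25 uM, DMSO negative control, controls on every plate; actives re-run in concentration series.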

[15] = test system: rat Norepinephrine Transporter (NET), gene 83511; experiment: NVS_TR_rNET: NovaScreen (NVS) Transporter Assay for rat Norepinephrine Transporter (NET) (AID 2283373)
Outline: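 Competitive radioligand displacement at the rat NET using forebrain membrane preparations, 1 h incubation, filter-based scintillation readout. Primary testing in duplicate at a single 25 uM concentration; confirmed actives retested across concentrations.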

PGR (gene 5241) = PGR (gene 5241) (UniProt P06401); experiment: NVS_NR_hPR: NovaScreen (NVS) Nuclear Receptor Binding Assay for human Progestron Receptor (PR) (AID 2283360);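 note: active means loss of bound radioligand signal versus DMSO baseline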
PGR (gene 5241), sequence (P06401 whole entry, looked up): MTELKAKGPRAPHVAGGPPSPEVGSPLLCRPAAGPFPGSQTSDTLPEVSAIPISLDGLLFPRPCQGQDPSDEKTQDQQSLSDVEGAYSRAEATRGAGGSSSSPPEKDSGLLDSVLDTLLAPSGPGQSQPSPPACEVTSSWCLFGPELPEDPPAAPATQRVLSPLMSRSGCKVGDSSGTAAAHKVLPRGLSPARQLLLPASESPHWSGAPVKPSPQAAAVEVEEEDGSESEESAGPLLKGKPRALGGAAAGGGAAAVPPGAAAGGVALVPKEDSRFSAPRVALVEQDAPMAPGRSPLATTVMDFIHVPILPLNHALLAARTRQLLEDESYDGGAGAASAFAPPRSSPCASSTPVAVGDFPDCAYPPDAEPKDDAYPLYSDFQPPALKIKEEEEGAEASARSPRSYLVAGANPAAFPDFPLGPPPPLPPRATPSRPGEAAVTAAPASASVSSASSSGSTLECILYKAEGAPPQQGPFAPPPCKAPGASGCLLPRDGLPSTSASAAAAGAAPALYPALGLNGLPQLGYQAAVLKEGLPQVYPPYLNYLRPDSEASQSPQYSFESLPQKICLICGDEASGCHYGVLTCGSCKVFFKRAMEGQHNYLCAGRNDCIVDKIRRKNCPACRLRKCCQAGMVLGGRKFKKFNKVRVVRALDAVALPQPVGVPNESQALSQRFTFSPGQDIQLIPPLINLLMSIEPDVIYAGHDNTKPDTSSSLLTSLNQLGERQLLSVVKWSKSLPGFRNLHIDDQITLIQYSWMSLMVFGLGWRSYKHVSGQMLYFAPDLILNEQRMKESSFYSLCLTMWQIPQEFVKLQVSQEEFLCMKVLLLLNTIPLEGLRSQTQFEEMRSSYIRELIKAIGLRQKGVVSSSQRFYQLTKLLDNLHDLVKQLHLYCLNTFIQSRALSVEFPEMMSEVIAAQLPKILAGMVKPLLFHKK
Outline: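 T47D lysate; tritiated or iodinated radioligand; scintillation count at 18 h. DMSO = negative control/baseline. Primary: 25 uM, duplicate. Secondary: concentration series for actives.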

[16] = molecular target: rat Androgen Receptor (AR), Ar (gene 24208) (UniProt P15207); experiment: NVS_NR_rAR: NovaScreen (NVS) Nuclear Receptor Binding Assay for rat Androgen Receptor (AR) (AID 2283366)
Outline: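 Actives from a duplicate single-concentration (25 uM) primary run went on to concentration series. Displacement of radioligand was counted by filtration and scintillation, 18 h post-dose, using prostate extracts from testosterone-pretreated rats, with DMSO as baseline.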

[17] = molecular target: guinea pig Sigma Receptor, Non-selective Binding, SIGMAR1 (gene 100135589) (UniProt Q60492); experiment: NVS_OR_gSIGMA_NonSelective: NovaScreen (NVS) Nuclear Receptor Binding Assay for guinea pig Sigma Receptor, Non-selective Binding (AID 2283367)
guinea pig Sigma Receptor, Non-selective Binding, SIGMAR1 (gene 100135589), sequence (Q60492 whole entry, looked up): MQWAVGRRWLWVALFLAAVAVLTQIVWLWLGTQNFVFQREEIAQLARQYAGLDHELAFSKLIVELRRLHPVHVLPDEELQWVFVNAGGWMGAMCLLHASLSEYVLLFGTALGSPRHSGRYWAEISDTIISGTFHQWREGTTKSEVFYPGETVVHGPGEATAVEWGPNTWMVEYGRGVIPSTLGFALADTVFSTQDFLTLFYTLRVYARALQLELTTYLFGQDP
Outline: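 Membranes from guinea pig brain incubated with radioligand and test chemical for 1 h, then filtered and scintillation-counted. Duplicate primary testing at 25 uM, with concentration-series follow-up for actives.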

[18] = molecular target: human Adenosine Transporter (Adot), SLC29A1 (gene 2030) (UniProt Q99808); experiment: NVS_TR_hAdoT: NovaScreen (NVS) Transporter Assay for human Adenosine Transporter (Adot) (AID 2283368)
Outline: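 Binding displacement on U937 extracted protein, read 1 h post-dose by filtration and scintillation counting. Primary duplicate test at 25 uM, then singleton concentration series with 50 uM top; DMSO baseline.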

Measured: AC50

O=C(Nc1ccccc1)Nc1ccnc(Cl)c1
inactive: [1] | [2] | [3]
active: [4] 6.12 µM

COc1ccc(C(c2ccc(OC)cc2)C(Cl)(Cl)Cl)cc1
active: [5] 25.8 µM and 33.2 µM and 22.2 µM | [11] 14 µM
inactive: [6] | [7] | [8] | [9] | [10] | [12] | [13] | [4]

CCCCNC(=O)n1c(NC(=O)OC)nc2ccccc21
inactive: [1] | [14] | [5] | [15]

CC(C)(C)c1ccc(CSc2cnn(C(C)(C)C)c(=O)c2Cl)cc1
inactive: [5]

CC(C)C1(C)N=C(c2nc3ccccc3cc2C(=O)O)NC1=O (stereo unspecified)
inactive: [5]

C=CC1(C)OC(=O)N(c2cc(Cl)cc(Cl)c2)C1=O (stereo unspecified)
inactive: [5] | [9] | [12]
active: [7] 37.4 µM | [9] 6.97 µM

COC(=O)c1ccccc1C(=O)OC
inactive: [5] | [6] | PGR (gene 5241) | [9] | [12]

COC(=O)C=C(C)OP(=O)(OC)OC
inactive: [5]

CC(C)Oc1cc(-n2nc(C(C)(C)C)oc2=O)c(Cl)cc1Cl
inactive: [1] | [5] | PGR (gene 5241)

Cc1ccc(-c2c(Cl)nc(C#N)n2S(=O)(=O)N(C)C)cc1
inactive: [1] | [5] | [9] | [12]

CC1=C(C(=O)Nc2ccccc2)SCCO1
inactive: [1] | [5]
active: [11] 13.9 µM | [15] 8.37 µM | [13] 9.69 µM

Oc1ccccc1-c1ccccc1
active: [5] 35.7 µM | [10] 15.7 µM
inactive: [5] | [7] | [8] | [12] | [15]

COP(N)(=O)SC (stereo unspecified)
inactive: [5] | [6] | [9] | [12]

CN(C)C(=S)SSC(=S)N(C)C
inactive: [1] | [5]

COC(=O)C(C)Oc1ccc(Oc2ccc(Cl)cc2Cl)cc1 (stereo unspecified)
inactive: [14] | [11] | [13]
active: [13] 14.2 µM

CCCCOC(=O)c1ccccc1C(=O)OCCCC
inactive: [6] | PGR (gene 5241) | [9] | [10] | [11] | [12] | [13]
active: [5] 38.4 µM and 33.9 µM and 39.3 µM | [8] 0.111 µM | [11] 19.5 µM

N#Cc1cc(Br)c(O)c(Br)c1
inactive: [1] | [7]

Cc1cc(Cl)ccc1OCC(=O)O
inactive: [1] | [12] | [2] | [3]

CCOC(=O)CC(SP(=S)(OC)OC)C(=O)OCC (stereo unspecified)
active: [17] 11.4 µM
inactive: [1] | PGR (gene 5241) | [9] | [16] | [12]

CO/C=C(/C(=O)OC)c1ccccc1Oc1cc(Oc2ccccc2C#N)ncn1
not listed: [2] | [3] | [4] | [7] | [11] | [14] | [15] | [17]
inactive: all other assays above

N#Cc1nn(-c2c(Cl)cc(C(F)(F)F)cc2Cl)c(N)c1S(=O)C(F)(F)F (stereo unspecified)
inactive: [1] | [5] | [6] | [17] | [12]

CCCC1COC(Cn2cncn2)(c2ccc(Cl)cc2Cl)O1 (stereo unspecified)
inactive: [1] | [6] | PGR (gene 5241) | [10] | [16] | [12]
active: [9] 10.5 µM | [17] 25 µM
